# Laboratory results taken from PubChem BioAssay (EPA / NIEHS).
# Values joined by “and” are separate entries in the source; they are usually repeats but may differ in a detail not shown here. Identical values can stand only once. Records with an inconclusive call do not appear. The source holds several records for some structures; these can differ, active in one and inactive in another. Active and inactive are the calls of the source. How the source made its calls, unless noted: active means hit-call score of the fitted dose curve at least 0.9, where 1 is the maximum; inconclusive means response in the unintended direction; inactive means score below 0.9.
# What was measured:
# [1] = Tanguay_ZF_120hpf_NC_legacy: (Legacy) Oregon State University Tanguay Lab 120 Hour Post-fertilization zebrafish Assay for Notochord and Tail Malformation (AID 2283656)
# In short: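 Dechorionated Tropical 5D wild-type zebrafish embryos, one per well from 6 hpf, statically exposed to 120 hpf at 28C in 0.64% DMSO final. Notochord distortion scored present/absent by brightfield; dead embryos excluded.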
# [2] = read-out: solute carrier (SLC10A1), SLC10A1 (gene 6554); assay: LTEA_HepaRG_SLC10A1: Life Technologies and Expression Analysis (LTEA) Assay for solute carrier (SLC10A1) using HepaRG (AID 2283657; active means hit-call score of the fitted dose curve at least 0.9, where 1 is the maximum; inactive means score below 0.9); settings: mRNA level, 48 h; actives raise or lower the signal
# In short: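 HepaRG cells (single lot) exposed 48 h in serum-free induction medium, 8-point half-log series from 100 uM top in 0.5% DMSO, duplicate. SLC10A1 mRNA by qRT-PCR normalised to ACTB, GAPDH, POLR2A; bidirectional fit versus DMSO.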
# [3] = read-out: matrix metalloproteinase-1 (MMP1), MMP1 (gene 4312); assay: LTEA_HepaRG_MMP1: Life Technologies and Expression Analysis (LTEA) Assay for matrix metalloproteinase-1 (MMP1) using HepaRG (AID 2283658; active means hit-call score of the fitted dose curve at least 0.9, where 1 is the maximum; inactive means score below 0.9); settings: mRNA level, 48 h; actives raise or lower the signal
# In short: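 In this screen, human liver HepaRG cultures receive each chemical in duplicate for 48 h (top 100 uM, 0.5% DMSO). MMP1 expression is then quantified by TaqMan qRT-PCR with ACTB/GAPDH/POLR2A normalization.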
# [4] = read-out: ABC Transporter (ABCB1), ABCB1 (gene 5243); assay: CLD_ABCB1_6hr: CellzDirect (CLD) Gene Expression Assay for ABC Transporter (ABCB1) at 6 hours (AID 2283659);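 further: hits raise ABCB1 transcript above the DMSO vehicle baseline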
# In short: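 Primary human hepatocytes (two donor preparations) dosed daily for two days with chemicals at multiple concentrations, 0.2% DMSO vehicle; harvested 6 h post-dose. ABCB1 mRNA induction quantified by qNPA chemiluminescence; gain-of-signal fitted versus DMSO.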
# [5] = Tanguay_ZF_120hpf_TR_legacy: (Legacy) Oregon State University Tanguay Lab 120 Hour Post-fertilization zebrafish Assay for Touch Response (AID 2283667)
# In short: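 Tropical 5D wild-type zebrafish embryos statically exposed to 120 hpf at 28°C, sealed and dark-covered, 0.64% DMSO final; touch response scored as present/absent by brightfield microscopy at 120 hpf. Trimethyltin chloride 5 uM positive control; dead embryos not scored.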
# [6] = read-out: organic anion transporter (SLCO1B1), SLCO1B1 (gene 10599); assay: CLD_SLCO1B1_6hr: CellzDirect (CLD) Gene Expression Assay for organic anion transporter (SLCO1B1) at 6 hours (AID 2283668);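 further: active means mRNA induction above DMSO baseline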
# In short: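 Primary human hepatocytes dosed daily with test chemicals (multiple concentrations) in 0.2% DMSO vehicle; harvested at 6 h. SLCO1B1 mRNA quantified by qNPA chemiluminescence, fitted as gain-of-signal versus DMSO; cytotoxicity from phase-contrast morphology flagged alongside.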
# [7] = read-out: Cytochrome P450 (CYP24A1_1), CYP24A1 (gene 1591); assay: LTEA_HepaRG_CYP24A1_1: Life Technologies and Expression Analysis (LTEA) Assay for Cytochrome P450 (CYP24A1_1) using HepaRG (AID 2283671; active means hit-call score of the fitted dose curve at least 0.9, where 1 is the maximum; inactive means score below 0.9); settings: mRNA level, 48 h; actives raise or lower the signal
# In short: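 Differentiated human HepaRG cells in serum-free induction medium, exposed 48 h in duplicate to eight half-log concentrations from 100 uM top, 0.5% DMSO. Transcript measured by TaqMan qRT-PCR, normalised to ACTB, GAPDH, POLR2A; bidirectional fitting versus DMSO.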
# [8] = read-out: ABC Transporter (ABCB11), ABCB11 (gene 8647); assay: CLD_ABCB11_6hr: CellzDirect (CLD) Gene Expression Assay for ABC Transporter (ABCB11) at 6 hours (AID 2283675);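 further: hits raise ABCB11 mRNA level so AC50 marks induction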
# In short: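 Human primary hepatocytes (two donor preparations) given fresh chemical daily at multiple concentrations, vehicle 0.2% DMSO. ABCB11 mRNA induction measured 6 h after dosing by qNPA chemiluminescence versus DMSO; cytotoxicity annotated from morphology.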
# [9] = CLD_ACTIN_6hr: CellzDirect (CLD) Gene Expression Assay for Baseline Control (Actin) at 6 hours (AID 2283676);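 further: active means increased actin mRNA relative to DMSO vehicle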
# In short: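 Primary human hepatocytes dosed with fresh chemical solutions (vehicle 0.2% DMSO), harvested at 6 h. Actin mRNA quantified by quantitative nuclease protection assay with chemiluminescent read-out, as background control relative to DMSO.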
# [10] = read-out: Cytochrome P450 2B6 (Homo sapiens) (UniProt P20813); assay: CLD_CYP2B6_6hr: CellzDirect (CLD) Gene Expression Assay for xenobiotic metabolism (CYP2B6) at 6 hours (AID 2283677);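 further: actives raise CYP2B6 transcript above DMSO baseline so AC50 marks an inducer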
# In short: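 Primary human hepatocytes dosed with chemicals at multiple concentrations, vehicle 0.2% DMSO; CYP2B6 mRNA induction measured 6 h after dosing by quantitative nuclease protection assay with chemiluminescence, gain of signal fitted relative to DMSO.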
# [11] = CCTE_Padilla_ZF_144hpf_TERATOSCORE: (Legacy) CCTE's 144 Hour Post-fertilization zebrafish Assay Teratoscore, Padilla Lab (AID 2283679; active means hit-call score of the fitted dose curve at least 0.9, where 1 is the maximum; inactive means score below 0.9;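 further: zebrafish embryos with chorions exposed by immersion from 6-8 hpf to 5 dpf with daily renewal; teratogenicity score from eye scoring of death hatching and malformations at 144 hpf; higher score means more developmental defects relative to DMSO baseline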)
# In short: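 Larvae scored by eye at 144 hpf for death, hatching and malformations after a day in clean Hanks'. Before that, daily-renewed exposure at 80 uM (0.4% DMSO, 26C) from roughly 6-8 hpf through 5 dpf, 4 embryos per chemical.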
# [12] = test system: Thyroperoxidase (TPO), gene 54314; assay: CCTE_Simmons_AUR_rTPO: CCTE's Amplex UltraRed Assay for Thyroperoxidase (TPO) Inhibition, Simmons Lab (AID 2283662);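 further: potency for loss of signal meaning inhibition of peroxidase activity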
# In short: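 Rat thyroid microsomes (5 ug protein) were incubated with test compound (8 concentrations, 5 nM–87.5 uM final, 0.5% DMSO), 25 uM Amplex UltraRed and 300 uM H2O2 in 200 mM phosphate buffer for 30 min at 37C in the dark; fluorescence read at 544/590 nm.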
# [13] = CCTE_Simmons_CellTiterGLO_HEK293T: Viability Assessment in CCTE's Assays for Thyroperoxidase (TPO) Inhibition, Simmons Lab (AID 2283665)
# In short: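 HEK293T, 10 000 cells/well, DMEM + 1% FBS; 8-pt titration 5 nM–87.5 uM [final], 0.5% DMSO; 24 hr, 37C, 5% CO2; CellTiter-Glo luminescence; n=3 biological replicates.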
# [14] = read-out: xenobiotic metabolism (CYP1A1), CYP1A1 (gene 1543); assay: CLD_CYP1A1_24hr: CellzDirect (CLD) Gene Expression Assay for xenobiotic metabolism (CYP1A1) at 24 hours (AID 2283673);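 further: CYP1A1 mRNA level by quantitative nuclease protection with chemiluminescence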
# In short: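 Primary human hepatocytes dosed daily with fresh solutions in 0.2% DMSO vehicle. mRNA measured at 24 h by quantitative nuclease protection assay with chemiluminescence; gain-of-signal fit versus DMSO, with morphology-based cytotoxicity flags.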
# [15] = read-out: Cytochrome P450 3A4 (Homo sapiens) (UniProt P08684); assay: CLD_CYP3A4_6hr: CellzDirect (CLD) Gene Expression Assay for xenobiotic metabolism (CYP3A4) at 6 hours (AID 2283680)
# In short: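 Primary human hepatocytes (two donor preparations) dosed; CYP3A4 mRNA harvested at 6 h and quantified by qNPA chemiluminescence. Gain of signal fitted against 0.2% DMSO vehicle; cytotoxicity flagged by phase-contrast morphology.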
# [16] = CLD_ACTIN_24hr: CellzDirect (CLD) Gene Expression Assay for Baseline Control (Actin) at 24 hours (AID 2283670)
# In short: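 Primary human hepatocytes dosed over multiple concentrations with 0.2% DMSO vehicle; actin mRNA measured at 24 h by qNPA chemiluminescence. Background control endpoint, fitted as gain of signal versus DMSO.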
# [17] = read-out: glucuronosyltransferase (UGT1A1), UGT1A1 (gene 54658); assay: CLD_UGT1A1_6hr: CellzDirect (CLD) Gene Expression Assay for glucuronosyltransferase (UGT1A1) at 6 hours (AID 2283672)
# In short: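 Primary human hepatocytes from two donor preparations, dosed with fresh solutions in 0.2% DMSO, harvested at 6 h. UGT1A1 mRNA measured by qNPA chemiluminescence; induction fitted upward versus DMSO.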
# [18] = read-out: xenobiotic metabolism (CYP1A1), CYP1A1 (gene 1543); assay: CLD_CYP1A1_6hr: CellzDirect (CLD) Gene Expression Assay for xenobiotic metabolism (CYP1A1) at 6 hours (AID 2283661);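 further: potency for transcript induction above DMSO vehicle baseline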
# In short: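 Primary human hepatocytes from two donors, compound versus 0.2% DMSO vehicle. CYP1A1 mRNA measured 6 h after dosing by quantitative nuclease protection assay with chemiluminescent read-out; induction fitted relative to DMSO, cytotoxicity flagged by microscopy.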
# [19] = read-out: Cytochrome P450 2C19 (Homo sapiens) (UniProt P33261); assay: CLD_CYP2C19_6hr: CellzDirect (CLD) Gene Expression Assay for xenobiotic metabolism (CYP2C19) at 6 hours (AID 2283678)
# In short: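 Primary human hepatocytes from two donor preparations were dosed daily, with 0.2% DMSO as vehicle, and harvested 6 h after dosing. CYP2C19 mRNA induction was measured by qNPA chemiluminescence and fitted as gain of signal against DMSO.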
# Cytochrome P450 3A4 (Homo sapiens), sequence (P08684 whole entry, looked up): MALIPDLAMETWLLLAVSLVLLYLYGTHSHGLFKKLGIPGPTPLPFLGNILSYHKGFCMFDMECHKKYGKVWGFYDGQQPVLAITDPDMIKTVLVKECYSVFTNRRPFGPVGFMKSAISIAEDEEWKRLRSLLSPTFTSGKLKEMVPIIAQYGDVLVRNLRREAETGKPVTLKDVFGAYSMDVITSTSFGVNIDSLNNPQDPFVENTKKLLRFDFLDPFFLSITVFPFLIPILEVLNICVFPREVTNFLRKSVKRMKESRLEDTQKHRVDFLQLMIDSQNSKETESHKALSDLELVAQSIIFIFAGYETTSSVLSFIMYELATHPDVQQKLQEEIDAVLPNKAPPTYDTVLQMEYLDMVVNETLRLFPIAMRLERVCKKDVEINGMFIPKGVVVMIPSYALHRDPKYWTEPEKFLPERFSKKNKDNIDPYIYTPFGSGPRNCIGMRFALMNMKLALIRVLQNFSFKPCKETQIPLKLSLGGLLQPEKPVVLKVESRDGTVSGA
# Cytochrome P450 2C19 (Homo sapiens), sequence (P33261 whole entry, looked up): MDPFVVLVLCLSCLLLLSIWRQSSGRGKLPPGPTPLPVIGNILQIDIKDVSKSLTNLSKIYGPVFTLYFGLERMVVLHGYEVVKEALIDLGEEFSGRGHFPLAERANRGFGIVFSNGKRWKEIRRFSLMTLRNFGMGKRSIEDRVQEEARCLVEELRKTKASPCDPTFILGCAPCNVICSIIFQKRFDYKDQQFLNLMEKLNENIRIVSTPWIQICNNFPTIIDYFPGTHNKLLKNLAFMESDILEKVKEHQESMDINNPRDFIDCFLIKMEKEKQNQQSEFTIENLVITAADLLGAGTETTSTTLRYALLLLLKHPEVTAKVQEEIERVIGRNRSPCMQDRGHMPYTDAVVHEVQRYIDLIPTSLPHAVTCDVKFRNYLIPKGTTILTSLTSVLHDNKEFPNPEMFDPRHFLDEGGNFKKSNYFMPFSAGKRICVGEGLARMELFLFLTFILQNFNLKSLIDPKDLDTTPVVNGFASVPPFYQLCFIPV
compound,measurement,setting,value
CO/C=C(/C(=O)OC)c1ccccc1Oc1cc(Oc2ccccc2C#N)ncn1,outcome,[1],inactive
same,AC50,[2],78.6 µM (active)
same,outcome,[3],inactive
same,outcome,[4],inactive
same,AC50,[5],4.04 µM (active)
same,outcome,[5],inactive
same,outcome,[6],inactive
same,outcome,[7],inactive
same,outcome,[8],inactive
same,outcome,[9],inactive
same,AC50,[10],1 µM (active)
same,AC50,[11],1.46 µM (active) and 4.82 µM (active) and 4.07 µM (active)
CCOC(=O)CC(SP(=S)(OC)OC)C(=O)OCC (stereo not given),outcome,[1],inactive
same,outcome,[4],inactive
same,AC50,[12],3.4 µM (active)
same,outcome,[13],inactive
same,AC50,[5],26.5 µM (active)
same,outcome,[6],inactive
same,outcome,[14],inactive
same,outcome,[8],inactive
same,AC50,[11],27.3 µM (active)
same,outcome,[15],inactive
CCCCNC(=O)OCC#CI,outcome,[1],inactive
same,outcome,[4],inactive
same,outcome,[5],inactive
same,outcome,[6],inactive
same,outcome,[16],inactive
same,outcome,[17],inactive
same,outcome,[14],inactive
same,outcome,[8],inactive
same,AC50,[11],0.664 µM (active)
same,AC50,[15],1.89 µM (active)
C=CC1(C)OC(=O)N(c2cc(Cl)cc(Cl)c2)C1=O (stereo not given),outcome,[1],inactive
same,AC50,[2],77.2 µM (active)
same,outcome,[3],inactive
same,outcome,[5],inactive
same,outcome,[16],inactive
same,outcome,[7],inactive
same,AC50,[14],0.317 µM (active)
same,outcome,[9],inactive
same,AC50,[11],145 µM (active)
same,outcome,[15],inactive
CCOc1cc(Oc2ccc(C(F)(F)F)cc2Cl)ccc1[N+](=O)[O-],outcome,[1],inactive
same,outcome,[4],inactive
same,outcome,[5],inactive
same,outcome,[6],inactive
same,outcome,[17],inactive
same,AC50,[14],4.84 µM (active)
same,outcome,[8],inactive
same,AC50,[11],13 µM (active)
same,AC50,[15],5.4 µM (active)
CCOC(=O)C(Cl)Cc1cc(-n2nc(C)n(C(F)F)c2=O)c(F)cc1Cl (stereo not given),outcome,[1],inactive
same,outcome,[4],inactive
same,AC50,[18],0.375 µM (active)
same,AC50,[5],17 µM (active)
same,AC50,[14],0.39 µM (active)
same,outcome,[8],inactive
same,outcome,[19],inactive
same,AC50,[11],0.57 µM (active)
same,outcome,[15],inactive
